Test [1] in a line: Cell Viability - Jurkat (AID 426;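 active means dose-dependent loss of cell ATP signal giving a full or clear fitted curve, ranked by lower potency value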; further: potency means the concentration at half of the fitted maximal effect). As to conditions: qHTS. In a few lines:
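Jurkat (Clone E6-1) cells, 5000/well in complete medium, exposed to compounds for 40 hr at 37C; intracellular ATP measured by CellTiter-Glo luminescence after 20 min at room temperature. AC50 from Hill fits.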
A general note: qHTS replaces the single test concentration by a dilution series.

Test [2] concerns the target Mitogen-activated protein kinase 10 (Mus musculus) (UniProt Q61831). The test can be described thus: JNK3 AlphaScreen Assay (AID 530; active means well fitted curve in either direction with a large enough effect, not every such curve was filed as active;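 further: kinase came from lysate of stimulated human HepG2 cells; signal reports phosphorylation of biotinylated GST-cJun 1-79 at Ser73 with 10 µM ATP; on the % scale 0 is the no-effect control and ±100 the full control effect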). Conditions: JNK3 lysate, c-Jun phosphorylation; series mostly up to 57.1 µM. In a few lines: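 Pre-activated (IL-1β/TNFα) JNK3 in HepG2 lysates phosphorylates biotin-GST-cJun(1-79), 10 uM ATP; anti-phospho-cJun(Ser73) AlphaScreen read at room temperature, pH 7.6 Tris buffer. Compounds pre-incubated 15 min as titrations.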

The nature of test [3]: Cell Viability - NIH 3T3 (AID 541; active means well fitted curve in the direction sought with a large enough effect; an effect the other way counts as inactive or inconclusive; further: nearly all actives have a fitted effect of over 25% in size; further: potency means the concentration at half of the fitted maximal effect;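 on activity change, negative = cytotoxicity: plate controls were DMSO alone for no effect and tamoxifen positive control for full effect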). Conditions: NIH 3T3 cell viability, qHTS; activity change, negative = cytotoxicity: at 92.2 µM (top of the series). In a few lines:
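Mouse NIH 3T3 fibroblasts, 1000 cells/well, rested 5 hr at 37 °C, then exposed to compound for 40 hr at 37 °C in complete medium. Viability read as intracellular ATP by CellTiter-Glo luminescence; AC50 from Hill-equation fits of concentration-response data.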

Test [4] can be described thus: MultiTox-Fluor Cytotoxicity Assay - LYMP1-002 - Dead Cells (AID 960; active means well fitted curve in the direction sought with a large enough effect; an effect the other way counts as inactive or inconclusive; further: nearly all actives have a fitted effect of over 60% in size; further: potency means the concentration at half of the fitted maximal effect). As to conditions: LYMP1-002 lymphoblastoid cells, dead-cell protease fluorescence; series mostly up to 46.1 µM. Summed up:
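Human lymphoblastoid LYMP1-002 cells, 2500/well, treated 16 h at 37 C; dead-cell protease cleavage of bis-AAF-R110 read by fluorescence (485/520); normalized to DMSO and 15 uM tetraoctylammonium bromide; AC50 from Hill fit.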

A short description of test [5]: Cell Viability - LYMP2-024 (AID 988; active means well fitted curve in the direction sought with a large enough effect; an effect the other way counts as inactive or inconclusive; further: nearly all actives have a fitted effect of over 60% in size; further: potency means the concentration at half of the fitted maximal effect;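 on activity change, negative = cytotoxicity: plate controls were DMSO only for no effect and 92 µM tetraoctylammonium bromide for full effect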). As to conditions: LYMP2-024 lymphoblastoid cell viability; series mostly up to 92.2 µM. Summed up: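 Human lymphoblastoid LYMP2-024 cells (2500/well) rested 5 hr, then treated with compound for 24 hr at 37 C in complete medium. Viability was measured as intracellular ATP by CellTiter-Glo luminescence. AC50 values came from Hill-equation fits.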

Test [6] has as its target Bile acid receptor (Homo sapiens) (UniProt Q96RI1). The experiment in a line: qHTS assay for small molecule agonists of farnesoid X receptor signaling (AID 588527).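 Further: 0% = vehicle basal and 100% = reference agonist.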 Conditions: HEK293T FXR-UAS-bla, beta-lactamase ratio, 16 h; stronger effect = higher value. Summed up: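 Read-out: beta-lactamase reporter fluorescence with CCF4 substrate in GeneBLAzer FXR-UAS-bla HEK293T cells, after 16 h compound exposure at 37 C. Response scaled between DMSO basal (0%) and chenodeoxycholic acid at 100 uM (100%).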

Test [7] deals with Glucocorticoid receptor (Homo sapiens) (UniProt P04150). The test can be described thus: qHTS assay for small molecule agonists of glucocorticoid receptor signaling (AID 588532; active means well fitted curve in the direction sought with a large enough effect in the signal ratio, with a control signal flat; the % refers to the signal ratio;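 further: 100% = dexamethasone at 0.1 µM and 0% = DMSO only wells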). Conditions: HeLa MMTV-bla, beta-lactamase ratio, agonist, 18 h; stronger effect = higher value; percent of dexamethasone control, DMSO zero. In a few lines: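 Cells were plated and rested 3-5 h at 37 C, compounds were added in titration and incubated 18 h, then CCF4 substrate was loaded for 2 h at RT before reading blue/green fluorescence. EC50 came from Hill-equation fitting.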
Sequence of Glucocorticoid receptor (Homo sapiens) (P04150 whole entry, looked up): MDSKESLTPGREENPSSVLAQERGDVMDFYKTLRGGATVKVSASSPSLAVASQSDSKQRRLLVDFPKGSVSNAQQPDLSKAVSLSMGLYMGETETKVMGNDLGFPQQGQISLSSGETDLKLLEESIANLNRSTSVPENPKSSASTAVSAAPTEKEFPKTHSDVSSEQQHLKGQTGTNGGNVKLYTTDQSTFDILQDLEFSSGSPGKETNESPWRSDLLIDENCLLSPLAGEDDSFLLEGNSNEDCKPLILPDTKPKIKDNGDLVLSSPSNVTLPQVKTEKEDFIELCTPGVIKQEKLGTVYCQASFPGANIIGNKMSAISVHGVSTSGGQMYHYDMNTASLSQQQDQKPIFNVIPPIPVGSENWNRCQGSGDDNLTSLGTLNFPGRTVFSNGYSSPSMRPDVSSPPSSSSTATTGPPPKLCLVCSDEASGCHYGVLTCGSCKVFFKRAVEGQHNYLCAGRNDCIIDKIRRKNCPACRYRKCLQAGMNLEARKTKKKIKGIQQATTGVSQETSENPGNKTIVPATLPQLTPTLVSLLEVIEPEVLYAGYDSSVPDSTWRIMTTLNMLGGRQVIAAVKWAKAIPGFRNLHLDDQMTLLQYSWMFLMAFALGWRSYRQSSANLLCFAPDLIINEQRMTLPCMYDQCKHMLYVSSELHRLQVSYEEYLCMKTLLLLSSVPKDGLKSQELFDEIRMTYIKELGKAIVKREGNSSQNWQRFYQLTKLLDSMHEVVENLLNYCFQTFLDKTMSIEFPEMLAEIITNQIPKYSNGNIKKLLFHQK

Test [8] in a line: qHTS assay for small molecule antagonists of peroxisome proliferator-activated receptor delta signaling (AID 588535; active means well fitted inhibition curve with a large enough effect in the signal ratio, with a control signal flat, not every such curve was filed as active; the % refers to the signal ratio;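 on max response: cells co-treated with a PPAR-delta agonist as stimulator during compound exposure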). As to conditions: HEK293T PPARd-UAS-bla, beta-lactamase FRET ratio, 18 h; 460 nm channel. In a few lines: (§1)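 Antagonist-mode beta-lactamase reporter (GeneBLAzer PPAR-delta-UAS-bla) in HEK293T cells, 2% charcoal/dextran FBS, 4000 cells/well. Compound titrations, 18 h at 37 C; CCF4 ratio read, IC50 and efficacy from Hill fits.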

Test [9] has as its target Peroxisome proliferator-activated receptor delta (Homo sapiens) (UniProt Q03181). The description is as above. Conditions: HEK293T PPARd-UAS-bla, beta-lactamase FRET ratio, 18 h; series mostly up to 76.7 µM. In a few lines: as §1
Test [10] deals with Peroxisome proliferator-activated receptor gamma (Homo sapiens) (UniProt P37231). The test can be described thus: qHTS assay for small molecule agonists of peroxisome proliferator-activated receptor gamma signaling (AID 588536; active means well fitted curve in the direction sought with a large enough effect in the signal ratio, with a control signal flat, not every such curve was filed as active; the % refers to the signal ratio;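 further: 0% = DMSO basal wells and 100% = rosiglitazone at 2 µM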). Conditions: HEK293 PPARg-UAS-bla, beta-lactamase ratio, 16 h, percent of rosiglitazone response, DMSO as zero; series mostly up to 76.7 µM. In a few lines:
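Test agents, titrated, stimulated HEK293 UAS-bla cells overnight (16 h, 37 C). Substrate CCF4 was then added for two hours at room temperature before fluorescence reading.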

For test [11] the target is unchanged. The experiment in a line: qHTS assay for small molecule antagonists of peroxisome proliferator-activated receptor gamma signaling (AID 588537; active means well fitted inhibition curve with a large enough effect in the signal ratio, with a control signal flat, not every such curve was filed as active; the % refers to the signal ratio;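 further: reporter cells co-stimulated with 50 nM rosiglitazone agonist during compound treatment; % of control where 0% means no effect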). Conditions: HEK293 PPARg-UAS-bla, beta-lactamase ratio, antagonist mode; series mostly up to 76.8 µM. In a few lines:
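PPARγ-UAS-bla HEK293 cells (3000/well) in 1% charcoal/dextran-stripped FBS are treated with compound, then stimulated with 50 nM rosiglitazone for 16 h at 37 °C. Read-out is CCF4 β-lactamase fluorescence after 2 h at RT. IC50 comes from Hill fits normalised to rosiglitazone and DMSO.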

Test [12] deals with Vitamin D3 receptor (Homo sapiens) (UniProt P11473). The experiment in a line: qHTS assay for small molecule agonists of vitamin D receptor signaling (AID 588543).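 Further: 0% = DMSO basal and 100% = reference agonist control.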 As to conditions: HEK293T VDR-UAS-bla, beta-lactamase ratio, 16 h; series mostly up to 76.8 µM. Summed up: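 VDR-UAS-bla HEK293T cells, 2000/well, 2% charcoal-stripped FBS; compound titration 16 h at 37 C; CCF4 beta-lactamase ratio read. Normalized to 50 nM 1-alpha,25-dihydroxyvitamin D3 (100%) and DMSO; Hill fit gives EC50, efficacy.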
Sequence of Vitamin D3 receptor (Homo sapiens) (P11473 whole entry, looked up): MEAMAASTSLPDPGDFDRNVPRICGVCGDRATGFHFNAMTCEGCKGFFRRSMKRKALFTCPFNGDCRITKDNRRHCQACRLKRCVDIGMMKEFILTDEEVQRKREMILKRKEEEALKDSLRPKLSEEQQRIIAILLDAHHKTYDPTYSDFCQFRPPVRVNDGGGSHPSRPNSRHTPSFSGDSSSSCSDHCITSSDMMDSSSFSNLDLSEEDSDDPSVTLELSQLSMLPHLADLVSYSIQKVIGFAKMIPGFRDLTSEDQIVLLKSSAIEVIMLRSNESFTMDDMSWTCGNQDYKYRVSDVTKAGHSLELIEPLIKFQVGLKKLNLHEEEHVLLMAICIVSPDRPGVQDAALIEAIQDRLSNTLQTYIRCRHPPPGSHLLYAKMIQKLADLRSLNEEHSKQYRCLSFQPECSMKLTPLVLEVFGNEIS

Test [13] can be described thus: qHTS assay for small molecule activators of the nuclear factor-kappa B (NF-kB) signaling pathway (AID 651749; active means well fitted activation curve with a large enough effect in the signal ratio; the % refers to the signal ratio; further: % of control where 0% means no effect). Conditions: NF-kB-bla ME-180 cells, beta-lactamase FRET ratio, 16 h; stronger effect = higher value. In a few lines: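 NF-kB-bla ME-180 cells carrying a beta-lactamase reporter under an NF-kB response element, 2,000 cells/well, exposed to compound for 16 hr at 37C; FRET-based beta-lactamase fluorescence read-out of pathway activation.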

A short description of test [14]: qHTS assay for small molecule disruptors of the mitochondrial membrane potential - 5 hr assay (AID 651755). Further: on the % scale 0 is the no-effect control and ±100 the full control effect; nearly all actives have a fitted effect of over 40% in size. Conditions: JC-1-type ratio dye; series mostly up to 92.2 µM. Summed up:
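HepG2 cells (2,000/well), attached overnight, exposed to compound 5 hr at 37C, then Mito-MPS dye 30 min. Fluorescence read for monomers (490/535 nm) and aggregates (540/590 nm).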

Test [15] addresses Tumor necrosis factor (Homo sapiens) (UniProt P01375). The experiment in a line: qHTS assay to identify small molecules that stimulate Tumor Necrosis Factor-alpha (TNF-alpha) secretion (AID 651757; active means well fitted curve in the direction sought with a large enough effect in the signal ratio; the % refers to the signal ratio; further: 0% is about no effect). As to conditions: Human cells, HTRF 665/615 ratio; series mostly up to 92.2 µM. Summed up: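 THP-1 cells (3000/well) exposed to compounds 17 hrs at 37 C. Secreted TNF-alpha detected by HTRF with cryptate- and XL665-labeled anti-TNF-alpha antibodies after 3 hr at room temperature.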

Test [16] addresses Nuclear receptor ROR-gamma (Homo sapiens) (UniProt P51449). The experiment in a line: qHTS assay for small molecule antagonists of the retinoid-related orphan receptor gamma (ROR-gamma) signaling pathway (AID 651802; active means well fitted curve in the direction sought with a large enough effect; an effect the other way counts as inactive or inconclusive; further: nearly all actives have a fitted effect of over 60% in size; further: potency means the concentration at half of the fitted maximal effect). As to conditions: ROR-gamma antagonist cell reporter assay; series mostly up to 92.2 µM. In a few lines:
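CHO cells with TET-inducible ROR-gamma and RORE-luciferase reporter, dosed then doxycycline-induced. After 16 h at 37C, One-Glo luminescence read; decreased signal indicates antagonism.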

Test [17] is described as follows: Cell Viability - HepG2 (AID 433).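 Further: potency means the concentration at half of the fitted maximal effect; potency for ATP loss meaning cytotoxicity.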 As to conditions: qHTS. Summed up:
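HepG2 cells, 1500 per well, treated 40 hr at 37 °C in complete medium; viability from intracellular ATP by CellTiter-Glo luminescence. Normalized to DMSO and 100 uM tamoxifen; AC50 from Hill fit of qHTS concentration-response.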

For test [18], the target named is Estrogen receptor (Homo sapiens) (UniProt P03372). The experiment in a line: qHTS assay for small molecule antagonists of estrogen receptor alpha signaling (AID 588513; active means well fitted curve in the direction sought with a large enough effect in the signal ratio, with a control signal flat, not every such curve was filed as active; the % refers to the signal ratio; further: on the % scale 0 is the no-effect control and ±100 the full control effect). Conditions: ER-alpha-UAS-bla HEK293, beta-lactamase ratio, antagonist mode; series mostly up to 76.9 µM. Summed up:
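ER-alpha-UAS-bla GripTite HEK 293 cells in 2% charcoal/dextran-treated FBS medium; compounds titrated (1:2, duplicate), then stimulated with 0.5 nM 17-beta-estradiol for 18 h at 37C. CCF4 beta-lactamase fluorescence; Hill-fit IC50 and efficacy.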

Test [19] deals with Glucocorticoid receptor (Homo sapiens) (UniProt P04150). The experiment in a line: qHTS assay for small molecule antagonists of glucocorticoid receptor signaling (AID 588533; active means well fitted inhibition curve with a large enough effect in the signal ratio, with a control signal flat, not every such curve was filed as active; the % refers to the signal ratio;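 further: cells stimulated with 2 nM dexamethasone as agonist; on the % scale 0 is the no-effect control and ±100 the full control effect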). As to conditions: HeLa MMTV-bla, GRE beta-lactamase ratio, antagonist mode, 18 h; series mostly up to 76.8 µM. In a few lines: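 Antagonist-mode qHTS: compound titrations added to GRE-bla HeLa cells, then dexamethasone 2 nM final; 18 h, 37 C. CCF4 FRET fluorescence normalized to dexamethasone and DMSO; IC50 from Hill fit.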

Test [20] is described as follows: qHTS assay for small molecule agonists of the antioxidant response element (ARE) signaling pathway (AID 651741; active means well fitted activation curve with a large enough effect in the signal ratio; the % refers to the signal ratio; further: potency means the concentration at half of the fitted maximal effect; on activation: % of control where 0% means no effect). As to conditions: HepG2 ARE-bla reporter, beta-lactamase FRET ratio, 16 h; series mostly up to 96 µM. In a few lines: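 CellSensor ARE-bla HepG2 cells (2,000/well) carrying ARE-driven beta-lactamase, exposed 16 h at 37 C. LiveBLAzer B/G FRET substrate added for 2 h at room temperature; fluorescence intensity read.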

Experimental findings from PubChem BioAssay (NCATS) are described below.

Molecules are shown by their SMILES. Values joined by “and” are separate entries in the source; they are usually repeats but may differ in a detail not shown here. Equal entries are not always repeated. Inconclusive results are not listed. Active and inactive are the calls of the source. Unless noted, the call rests on the fitted dose curve. Bounds are passed on as bounds.

Sequence of Estrogen receptor (Homo sapiens) (P03372 whole entry, looked up): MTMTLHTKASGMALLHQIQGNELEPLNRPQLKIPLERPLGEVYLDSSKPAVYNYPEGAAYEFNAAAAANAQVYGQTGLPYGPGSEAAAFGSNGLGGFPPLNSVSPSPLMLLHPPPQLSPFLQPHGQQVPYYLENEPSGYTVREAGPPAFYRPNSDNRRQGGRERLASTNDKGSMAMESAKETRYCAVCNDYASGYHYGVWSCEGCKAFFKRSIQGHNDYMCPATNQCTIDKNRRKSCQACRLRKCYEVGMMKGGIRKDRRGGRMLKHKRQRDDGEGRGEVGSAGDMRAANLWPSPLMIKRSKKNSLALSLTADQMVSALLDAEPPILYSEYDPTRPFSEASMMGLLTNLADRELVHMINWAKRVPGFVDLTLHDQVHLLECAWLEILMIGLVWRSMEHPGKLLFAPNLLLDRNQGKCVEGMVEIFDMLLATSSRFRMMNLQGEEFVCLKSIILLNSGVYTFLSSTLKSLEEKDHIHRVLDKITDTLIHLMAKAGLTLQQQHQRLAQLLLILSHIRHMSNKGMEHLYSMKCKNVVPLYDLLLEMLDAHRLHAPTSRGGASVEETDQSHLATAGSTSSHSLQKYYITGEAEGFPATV
Sequence of Nuclear receptor ROR-gamma (Homo sapiens) (P51449 whole entry, looked up): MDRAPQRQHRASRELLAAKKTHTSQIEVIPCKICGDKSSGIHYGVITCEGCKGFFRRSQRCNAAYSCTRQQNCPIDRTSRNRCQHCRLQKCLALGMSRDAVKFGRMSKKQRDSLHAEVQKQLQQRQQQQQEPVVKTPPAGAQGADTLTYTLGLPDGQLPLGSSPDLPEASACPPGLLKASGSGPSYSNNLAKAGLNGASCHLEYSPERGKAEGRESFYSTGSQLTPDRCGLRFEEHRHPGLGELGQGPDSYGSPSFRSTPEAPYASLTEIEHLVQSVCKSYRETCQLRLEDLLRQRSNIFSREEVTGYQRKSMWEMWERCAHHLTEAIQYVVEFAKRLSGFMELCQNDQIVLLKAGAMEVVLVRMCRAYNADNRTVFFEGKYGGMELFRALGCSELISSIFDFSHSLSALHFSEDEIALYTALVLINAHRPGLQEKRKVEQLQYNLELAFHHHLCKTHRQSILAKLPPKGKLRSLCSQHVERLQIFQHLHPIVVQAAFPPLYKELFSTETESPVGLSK
Sequence of Bile acid receptor (Homo sapiens) (Q96RI1 whole entry, looked up): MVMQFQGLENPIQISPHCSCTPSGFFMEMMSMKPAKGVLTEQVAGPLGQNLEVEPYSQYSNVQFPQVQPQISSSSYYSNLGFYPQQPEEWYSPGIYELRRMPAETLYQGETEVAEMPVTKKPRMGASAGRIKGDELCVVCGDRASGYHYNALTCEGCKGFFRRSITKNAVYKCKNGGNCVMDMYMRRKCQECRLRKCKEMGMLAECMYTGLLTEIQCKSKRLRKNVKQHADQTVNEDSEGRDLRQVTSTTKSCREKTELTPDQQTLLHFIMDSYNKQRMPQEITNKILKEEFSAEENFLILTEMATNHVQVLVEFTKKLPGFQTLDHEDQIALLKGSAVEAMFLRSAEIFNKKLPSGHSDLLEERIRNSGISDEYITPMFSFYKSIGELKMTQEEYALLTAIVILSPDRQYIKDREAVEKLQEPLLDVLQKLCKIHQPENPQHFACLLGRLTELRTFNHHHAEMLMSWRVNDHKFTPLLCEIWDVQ
Sequence of Peroxisome proliferator-activated receptor gamma (Homo sapiens) (P37231 whole entry, looked up): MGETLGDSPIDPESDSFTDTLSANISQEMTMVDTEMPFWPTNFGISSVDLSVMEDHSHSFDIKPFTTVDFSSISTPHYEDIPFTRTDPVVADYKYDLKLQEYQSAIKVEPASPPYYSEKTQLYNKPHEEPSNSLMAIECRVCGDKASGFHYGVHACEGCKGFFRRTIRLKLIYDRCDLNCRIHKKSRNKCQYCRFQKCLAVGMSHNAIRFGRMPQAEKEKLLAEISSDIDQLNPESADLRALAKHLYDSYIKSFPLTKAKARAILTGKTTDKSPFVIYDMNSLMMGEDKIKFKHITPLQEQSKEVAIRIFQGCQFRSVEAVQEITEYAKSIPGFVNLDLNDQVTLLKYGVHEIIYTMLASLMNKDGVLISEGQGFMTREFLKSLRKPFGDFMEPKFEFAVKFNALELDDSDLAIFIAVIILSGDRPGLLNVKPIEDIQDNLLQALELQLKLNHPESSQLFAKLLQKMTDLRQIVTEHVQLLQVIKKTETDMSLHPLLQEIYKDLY
Sequence of Peroxisome proliferator-activated receptor delta (Homo sapiens) (Q03181 whole entry, looked up): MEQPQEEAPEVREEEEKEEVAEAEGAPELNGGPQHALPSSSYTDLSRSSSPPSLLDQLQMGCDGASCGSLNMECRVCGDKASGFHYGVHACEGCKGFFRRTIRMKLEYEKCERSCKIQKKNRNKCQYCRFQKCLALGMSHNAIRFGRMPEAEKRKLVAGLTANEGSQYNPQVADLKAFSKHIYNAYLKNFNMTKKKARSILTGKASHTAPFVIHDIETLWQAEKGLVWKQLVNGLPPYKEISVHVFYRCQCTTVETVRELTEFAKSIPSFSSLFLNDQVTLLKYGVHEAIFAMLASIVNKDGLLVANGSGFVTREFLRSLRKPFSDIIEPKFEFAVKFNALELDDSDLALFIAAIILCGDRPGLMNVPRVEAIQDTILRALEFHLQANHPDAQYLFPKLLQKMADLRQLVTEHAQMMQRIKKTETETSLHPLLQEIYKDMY
Sequence of Tumor necrosis factor (Homo sapiens) (P01375 whole entry, looked up): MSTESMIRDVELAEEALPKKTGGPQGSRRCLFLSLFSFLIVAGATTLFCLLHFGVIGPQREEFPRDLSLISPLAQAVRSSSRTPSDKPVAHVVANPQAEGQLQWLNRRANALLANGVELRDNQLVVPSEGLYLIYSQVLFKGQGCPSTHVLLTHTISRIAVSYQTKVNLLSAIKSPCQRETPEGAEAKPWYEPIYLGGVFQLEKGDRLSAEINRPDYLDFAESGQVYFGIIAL

Consider `O=[N+]([O-])/C=C/c1ccccc1`, for which the Potency in [1] was 9.79 µM (active); in test [3] it was 15.8 µM (active); in [5], 39.8 µM (active). Besides, the Potency entry in test [2], in test [4], in [11], in test [14] and in test [16] was “inactive” throughout. The values for the activation in test [6], in test [7] and in [13] were 2.07% (inactive), -1.34% (inactive) and -0.835% (inactive), respectively. Moreover, the max response in [8] worked out at 20.9%. Moreover, the outcome in test [9], in [10], in test [12] and in [15] was inactive.

For `C(CCOCC1CO1)COCC1CO1` (configuration not stated), the Potency is > 92 µM (inactive) in test [17] and 66.8 µM (active) in test [20]. Moreover, the Potency entry in [2], in test [3], in [4], in [18], in [14] and in [16] was “inactive” each time. Further, the results for the activation in [6], in test [7] and in test [13] were -2.57% (inactive), -0.372% (inactive) and 0.765% (inactive), respectively. The result in test [19], in test [9] and in test [12] was inactive. The max response in test [8] is -10%.

Turning to `CC(C)(C)OOC(=O)c1ccccc1`, the Potency in test [17] is > 92 µM (inactive). Further, the Potency entry in test [2], in test [5] and in [14] was “inactive” in each case. Further, the activity change, negative = cytotoxicity in test [3] is -137% (active). Further, the activation in [7] is 1.21% (inactive) and -1.74% (inactive); in test [13] it was 0.502% (inactive) and 3.48% (inactive). The max response in test [8] is -0.545%. In addition, the result in test [9], in test [12] and in [15] was inactive.

For the molecule `O=C(O)CCl`, the figures for the Potency in test [1] and in test [20] were > 92 µM (inactive) and 42.2 µM (active), respectively. Further, the Potency entry in [2], in [3], in test [4], in [5], in [11] and in test [14] was “inactive” throughout. The Potency result in [16] is “inactive”. For the same molecule, the activation in [7] is 1.7% (inactive). Further, the outcome in [10], in [12] and in test [15] was inactive.

Regarding `Cc1cc(C)cc(OP(=O)(Oc2cc(C)cc(C)c2)Oc2cc(C)cc(C)c2)c1`, the results for the Potency in test [4] and in test [16] were 31.6 µM (active) and 26.6 µM (active), respectively. Also, the Potency result in test [5], in test [18] and in [11] was “inactive” in each case. The activation in test [6] was 0.362% (inactive); in test [7], -3.84% (inactive). The outcome in test [12] and in test [15] was inactive.

In the case of `O=C(O)C(Br)CBr` (configuration not stated), in [17], the Potency was > 92 µM (inactive). Besides, the Potency result in test [2], in test [4], in test [18], in test [14] and in [16] was “inactive” each time. For the same molecule, the activation in [7] is -2.23% (inactive); in test [13], 1.48% (inactive). In test [8], the max response came to 31.3%. In addition, the outcome in test [9] and in test [15] was inactive.

For `Brc1ccc(Oc2ccc(Br)cc2Br)c(Br)c1`, the Potency in test [17] was > 92 µM (inactive). For the same molecule, the Potency entry in [4], in test [5], in test [18] and in test [11] was “inactive” in each case. In addition, the values for the activation in [6] and in test [13] were -1.06% (inactive) and 0.581% (inactive), respectively. The result in [12] and in test [15] was inactive.

Regarding `CC(=O)CCC(C)=O`, the Potency in test [1] is > 92 µM (inactive). Moreover, the Potency result in [2], in test [4], in test [5], in test [18], in test [20] and in test [14] was “inactive” throughout. The figures for the activation in [7] and in test [13] were -5.45% (inactive) and 0.108% (inactive), respectively. In test [8], the max response is -12.7%. In addition, the outcome in test [9], in test [12] and in [15] was inactive.
